# Source: publication PMC7862700, “An all-to-all approach to the identification of sequence-specific readers for epigenetic DNA modifications on cytosine”
# Assays:
# Assay in all cases: DAPPL (digital affinity profiling via proximity ligation, sequencing); 10 mM Tris-HCl pH 7.5, 50 mM NaCl, 1 mM DTT, 4% glycerol, room temperature, 30 min; GST-TFs on glutathione beads, 16-mer random dsDNA library, 0.1% formaldehyde crosslink after washing; high values mean tight binding
# [1] = biological target: T1, FLI1 (Homo sapiens, UniProt Q01543 1-452); settings: protein: recombinant; tags: N-terminal GST; dsDNA, one strand shown
# T1 sequence: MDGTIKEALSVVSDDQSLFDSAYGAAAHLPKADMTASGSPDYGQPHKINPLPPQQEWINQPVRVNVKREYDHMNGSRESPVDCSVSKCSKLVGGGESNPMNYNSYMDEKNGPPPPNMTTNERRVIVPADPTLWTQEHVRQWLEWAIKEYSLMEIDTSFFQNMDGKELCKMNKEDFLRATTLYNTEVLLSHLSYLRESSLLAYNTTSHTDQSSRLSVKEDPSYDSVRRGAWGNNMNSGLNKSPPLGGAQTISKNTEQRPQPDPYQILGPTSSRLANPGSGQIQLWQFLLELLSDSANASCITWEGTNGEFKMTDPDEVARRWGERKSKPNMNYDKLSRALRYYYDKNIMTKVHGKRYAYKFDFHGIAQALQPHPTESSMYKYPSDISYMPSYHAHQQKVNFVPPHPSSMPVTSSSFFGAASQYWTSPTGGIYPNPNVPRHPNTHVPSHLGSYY
# Outline: (§1)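 Yeast served to express human transcription factors as GST fusions, which were then captured on glutathione beads and labelled with DNA barcodes. Pooled with a tag-only sample, they were incubated with 200 nmole of a 16-mer random double-stranded DNA library for 30 min at room temperature in Tris/NaCl/DTT/glycerol buffer, washed, crosslinked with 0.1% formaldehyde, ligated by proximity, amplified by PCR and sequenced. Dividing each hexamer's read frequency for a factor by its frequency for the tag-only sample gives the binding signal.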
# [2] = biological target: T2, ELK1 (Homo sapiens, UniProt P19419 1-428); settings: protein: recombinant; tags: N-terminal GST; dsDNA, one strand shown
# T2 sequence: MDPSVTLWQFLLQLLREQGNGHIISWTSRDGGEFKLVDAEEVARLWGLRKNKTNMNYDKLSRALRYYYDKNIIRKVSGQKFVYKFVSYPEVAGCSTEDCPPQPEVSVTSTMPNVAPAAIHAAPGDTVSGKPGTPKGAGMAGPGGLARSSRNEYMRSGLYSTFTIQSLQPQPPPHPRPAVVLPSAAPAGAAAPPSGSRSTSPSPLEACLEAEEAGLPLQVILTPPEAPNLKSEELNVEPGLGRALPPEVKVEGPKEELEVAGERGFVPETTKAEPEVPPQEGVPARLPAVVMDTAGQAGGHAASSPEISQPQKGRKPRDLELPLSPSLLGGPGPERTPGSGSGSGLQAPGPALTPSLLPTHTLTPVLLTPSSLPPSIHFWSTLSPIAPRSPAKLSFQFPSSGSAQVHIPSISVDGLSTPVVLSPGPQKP
# Outline: as §1
# [3] = biological target: T3, GABPA (Homo sapiens, UniProt Q06546 1-454); settings: protein: recombinant; tags: N-terminal GST; dsDNA, one strand shown
# T3 sequence: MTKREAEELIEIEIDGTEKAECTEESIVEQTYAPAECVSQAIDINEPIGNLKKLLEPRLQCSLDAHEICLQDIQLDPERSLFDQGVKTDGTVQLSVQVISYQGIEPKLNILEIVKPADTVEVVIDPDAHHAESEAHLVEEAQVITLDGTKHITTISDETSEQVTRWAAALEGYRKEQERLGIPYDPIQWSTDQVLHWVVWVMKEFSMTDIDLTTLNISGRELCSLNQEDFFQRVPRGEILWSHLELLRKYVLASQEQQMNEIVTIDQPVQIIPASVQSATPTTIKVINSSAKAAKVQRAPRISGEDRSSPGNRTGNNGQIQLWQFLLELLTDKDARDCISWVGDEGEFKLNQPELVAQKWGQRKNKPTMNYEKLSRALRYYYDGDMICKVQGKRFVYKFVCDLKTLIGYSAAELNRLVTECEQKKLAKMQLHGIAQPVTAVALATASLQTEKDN
# Outline: as §1
# [4] = biological target: T4, ERG (Homo sapiens, UniProt P11308 1-479); settings: protein: recombinant; tags: N-terminal GST; dsDNA, one strand shown
# T4 sequence: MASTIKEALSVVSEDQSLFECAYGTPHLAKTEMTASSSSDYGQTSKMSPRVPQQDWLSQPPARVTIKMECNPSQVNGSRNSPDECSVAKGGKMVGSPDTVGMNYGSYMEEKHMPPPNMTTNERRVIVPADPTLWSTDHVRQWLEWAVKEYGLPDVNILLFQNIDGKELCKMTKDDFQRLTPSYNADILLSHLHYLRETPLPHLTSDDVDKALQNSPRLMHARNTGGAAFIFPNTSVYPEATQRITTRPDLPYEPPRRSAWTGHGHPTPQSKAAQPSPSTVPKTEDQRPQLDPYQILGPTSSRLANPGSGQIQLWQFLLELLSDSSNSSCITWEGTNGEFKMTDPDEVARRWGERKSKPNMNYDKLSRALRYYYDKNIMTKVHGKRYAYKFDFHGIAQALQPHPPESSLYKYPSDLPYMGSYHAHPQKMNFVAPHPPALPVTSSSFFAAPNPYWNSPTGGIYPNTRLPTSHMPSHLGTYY
# Outline: as §1
# [5] = biological target: ELF1 (Homo sapiens, UniProt P32519 1-619); settings: protein: recombinant; tags: N-terminal GST; dsDNA, one strand shown
# Chain of ELF1 (P32519 whole entry): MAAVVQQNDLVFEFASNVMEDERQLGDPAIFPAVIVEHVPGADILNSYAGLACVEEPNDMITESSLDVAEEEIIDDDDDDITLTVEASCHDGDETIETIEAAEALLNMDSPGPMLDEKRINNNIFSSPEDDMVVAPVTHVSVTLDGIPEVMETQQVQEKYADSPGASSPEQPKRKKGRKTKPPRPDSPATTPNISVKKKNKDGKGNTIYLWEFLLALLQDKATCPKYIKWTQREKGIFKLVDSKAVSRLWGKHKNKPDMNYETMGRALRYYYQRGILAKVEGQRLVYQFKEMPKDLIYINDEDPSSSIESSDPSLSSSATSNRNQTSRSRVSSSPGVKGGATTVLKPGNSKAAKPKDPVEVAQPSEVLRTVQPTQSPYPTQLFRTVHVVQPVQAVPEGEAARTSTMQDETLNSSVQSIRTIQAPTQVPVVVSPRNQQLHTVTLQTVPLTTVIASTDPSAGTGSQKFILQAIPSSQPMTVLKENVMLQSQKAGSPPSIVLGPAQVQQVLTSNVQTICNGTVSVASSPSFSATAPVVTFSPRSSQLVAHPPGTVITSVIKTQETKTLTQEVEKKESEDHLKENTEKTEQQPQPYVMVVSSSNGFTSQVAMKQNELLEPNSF
# Outline: as §1
# [6] = biological target: T5, EHF (Homo sapiens, UniProt Q9NZC4 1-300); settings: protein: recombinant; tags: N-terminal GST; dsDNA, one strand shown
# T5 sequence: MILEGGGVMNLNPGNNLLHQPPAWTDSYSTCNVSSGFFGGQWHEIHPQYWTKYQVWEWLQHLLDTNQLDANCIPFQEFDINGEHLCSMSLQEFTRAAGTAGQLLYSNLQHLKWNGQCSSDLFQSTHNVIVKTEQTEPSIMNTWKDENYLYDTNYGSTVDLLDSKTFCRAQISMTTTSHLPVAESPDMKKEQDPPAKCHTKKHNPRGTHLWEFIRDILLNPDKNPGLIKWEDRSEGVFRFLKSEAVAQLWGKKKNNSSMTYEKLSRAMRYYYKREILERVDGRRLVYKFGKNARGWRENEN
# Outline: as §1
# [7] = biological target: SPI1 (Homo sapiens, UniProt P17947 1-270); settings: protein: recombinant; tags: N-terminal GST; dsDNA, one strand shown
# Outline: as §1
# [8] = biological target: SPIB (Homo sapiens, UniProt Q01892 1-262); settings: protein: recombinant; tags: N-terminal GST; dsDNA, one strand shown
# Chain of SPIB (Q01892 whole entry): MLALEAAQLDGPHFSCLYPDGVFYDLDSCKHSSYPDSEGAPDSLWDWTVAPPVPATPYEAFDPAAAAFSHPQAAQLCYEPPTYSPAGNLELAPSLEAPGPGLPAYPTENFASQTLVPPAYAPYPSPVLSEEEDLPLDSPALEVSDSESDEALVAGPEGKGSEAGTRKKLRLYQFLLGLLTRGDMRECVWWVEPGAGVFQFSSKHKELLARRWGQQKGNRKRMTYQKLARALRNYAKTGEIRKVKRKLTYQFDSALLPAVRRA
# Outline: as §1
# [9] = biological target: T6, ELK3 (Homo sapiens, UniProt P41970 1-407); settings: protein: recombinant; tags: N-terminal GST; dsDNA, one strand shown
# T6 sequence: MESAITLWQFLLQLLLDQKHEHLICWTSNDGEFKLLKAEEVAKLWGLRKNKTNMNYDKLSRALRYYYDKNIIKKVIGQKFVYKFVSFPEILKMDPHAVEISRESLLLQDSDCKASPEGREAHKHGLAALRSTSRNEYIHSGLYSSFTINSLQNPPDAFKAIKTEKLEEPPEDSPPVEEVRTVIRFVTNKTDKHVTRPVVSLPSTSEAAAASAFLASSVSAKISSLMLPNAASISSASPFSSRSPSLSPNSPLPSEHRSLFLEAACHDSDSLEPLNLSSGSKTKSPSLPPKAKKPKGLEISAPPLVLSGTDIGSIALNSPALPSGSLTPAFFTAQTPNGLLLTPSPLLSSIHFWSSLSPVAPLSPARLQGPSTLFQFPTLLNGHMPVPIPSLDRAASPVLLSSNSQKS
# Outline: as §1
# [10] = biological target: T7, FEV (Homo sapiens, UniProt Q99581 1-238); settings: protein: recombinant; tags: N-terminal GST; dsDNA, one strand shown
# T7 sequence: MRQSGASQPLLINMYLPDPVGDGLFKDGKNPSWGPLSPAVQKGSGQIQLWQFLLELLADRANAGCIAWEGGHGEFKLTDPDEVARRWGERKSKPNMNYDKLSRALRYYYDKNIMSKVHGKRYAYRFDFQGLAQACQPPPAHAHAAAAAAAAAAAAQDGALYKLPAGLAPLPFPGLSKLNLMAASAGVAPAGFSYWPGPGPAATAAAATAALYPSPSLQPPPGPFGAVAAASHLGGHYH
# Outline: as §1
# [11] = biological target: ETV5 (Homo sapiens, UniProt P41161 1-510); settings: protein: recombinant; tags: N-terminal GST; dsDNA, one strand shown
# Chain of ETV5 (P41161 whole entry): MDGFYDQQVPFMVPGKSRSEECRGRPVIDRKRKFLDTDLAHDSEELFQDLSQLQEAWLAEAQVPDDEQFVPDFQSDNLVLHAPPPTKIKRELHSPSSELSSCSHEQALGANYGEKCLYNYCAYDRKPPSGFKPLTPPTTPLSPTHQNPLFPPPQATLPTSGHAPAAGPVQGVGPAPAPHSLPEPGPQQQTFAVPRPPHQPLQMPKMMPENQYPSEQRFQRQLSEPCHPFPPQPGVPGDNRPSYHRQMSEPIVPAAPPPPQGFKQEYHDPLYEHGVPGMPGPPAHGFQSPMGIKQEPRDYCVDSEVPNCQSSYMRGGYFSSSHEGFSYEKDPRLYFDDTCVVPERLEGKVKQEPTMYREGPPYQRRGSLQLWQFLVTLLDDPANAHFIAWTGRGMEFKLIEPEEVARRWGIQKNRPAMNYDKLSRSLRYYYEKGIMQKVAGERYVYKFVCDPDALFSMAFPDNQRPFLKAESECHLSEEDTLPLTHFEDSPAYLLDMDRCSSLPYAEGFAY
# Outline: as §1
# [12] = biological target: HSF1 (Homo sapiens, UniProt Q00613 1-529); settings: protein: recombinant; tags: N-terminal GST; chain copies: 3; dsDNA, one strand shown
# Chain of HSF1 (Q00613 whole entry): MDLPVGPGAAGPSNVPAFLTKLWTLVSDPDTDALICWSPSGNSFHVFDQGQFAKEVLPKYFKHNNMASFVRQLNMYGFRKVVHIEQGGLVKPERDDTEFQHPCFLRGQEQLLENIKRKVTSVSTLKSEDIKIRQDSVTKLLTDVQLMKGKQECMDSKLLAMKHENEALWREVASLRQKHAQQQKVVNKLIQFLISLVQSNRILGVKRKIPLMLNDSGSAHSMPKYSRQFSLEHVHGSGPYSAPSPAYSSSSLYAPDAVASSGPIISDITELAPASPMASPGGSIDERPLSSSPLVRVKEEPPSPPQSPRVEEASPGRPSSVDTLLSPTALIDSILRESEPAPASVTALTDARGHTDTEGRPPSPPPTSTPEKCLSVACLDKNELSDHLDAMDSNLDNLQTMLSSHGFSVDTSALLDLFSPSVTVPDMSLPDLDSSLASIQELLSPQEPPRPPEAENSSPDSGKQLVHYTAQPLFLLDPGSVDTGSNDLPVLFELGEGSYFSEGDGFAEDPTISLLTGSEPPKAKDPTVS
# Outline: as §1
# [13] = biological target: T8, SPIC (Homo sapiens, UniProt Q8N5J4 1-248); settings: protein: recombinant; tags: N-terminal GST; dsDNA, one strand shown
# T8 sequence: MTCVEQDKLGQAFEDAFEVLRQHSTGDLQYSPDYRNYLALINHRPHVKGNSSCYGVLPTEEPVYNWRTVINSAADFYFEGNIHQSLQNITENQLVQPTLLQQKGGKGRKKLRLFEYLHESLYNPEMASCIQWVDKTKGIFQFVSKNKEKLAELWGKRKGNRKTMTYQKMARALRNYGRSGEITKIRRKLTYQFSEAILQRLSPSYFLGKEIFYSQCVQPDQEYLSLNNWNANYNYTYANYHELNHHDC
# Outline: as §1
# [14] = biological target: ELF4 (Homo sapiens, UniProt Q99607 1-663); settings: protein: recombinant; tags: N-terminal GST; dsDNA, one strand shown
# Chain of ELF4 (Q99607 whole entry): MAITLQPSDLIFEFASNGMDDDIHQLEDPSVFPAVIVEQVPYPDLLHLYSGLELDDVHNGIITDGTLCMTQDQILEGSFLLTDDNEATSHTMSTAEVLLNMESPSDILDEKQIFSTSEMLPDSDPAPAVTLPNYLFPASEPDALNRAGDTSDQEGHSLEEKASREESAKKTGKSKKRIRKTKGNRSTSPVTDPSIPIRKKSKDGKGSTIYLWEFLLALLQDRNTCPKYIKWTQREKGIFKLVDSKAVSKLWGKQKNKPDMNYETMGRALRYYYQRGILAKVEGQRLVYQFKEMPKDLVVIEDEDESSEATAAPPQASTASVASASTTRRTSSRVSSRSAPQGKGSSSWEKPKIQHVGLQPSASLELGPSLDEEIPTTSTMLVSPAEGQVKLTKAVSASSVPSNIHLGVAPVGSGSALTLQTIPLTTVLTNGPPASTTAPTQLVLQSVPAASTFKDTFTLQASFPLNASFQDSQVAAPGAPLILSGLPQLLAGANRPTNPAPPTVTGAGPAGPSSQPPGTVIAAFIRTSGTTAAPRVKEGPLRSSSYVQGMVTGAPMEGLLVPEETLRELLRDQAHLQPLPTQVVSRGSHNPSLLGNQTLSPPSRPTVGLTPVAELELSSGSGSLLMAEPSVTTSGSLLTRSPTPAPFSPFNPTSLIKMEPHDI
# Outline: as §1
# [15] = biological target: T9, ELK4 (Homo sapiens, UniProt P28324-2 1-405); settings: protein: recombinant; tags: N-terminal GST; dsDNA, one strand shown
# T9 sequence: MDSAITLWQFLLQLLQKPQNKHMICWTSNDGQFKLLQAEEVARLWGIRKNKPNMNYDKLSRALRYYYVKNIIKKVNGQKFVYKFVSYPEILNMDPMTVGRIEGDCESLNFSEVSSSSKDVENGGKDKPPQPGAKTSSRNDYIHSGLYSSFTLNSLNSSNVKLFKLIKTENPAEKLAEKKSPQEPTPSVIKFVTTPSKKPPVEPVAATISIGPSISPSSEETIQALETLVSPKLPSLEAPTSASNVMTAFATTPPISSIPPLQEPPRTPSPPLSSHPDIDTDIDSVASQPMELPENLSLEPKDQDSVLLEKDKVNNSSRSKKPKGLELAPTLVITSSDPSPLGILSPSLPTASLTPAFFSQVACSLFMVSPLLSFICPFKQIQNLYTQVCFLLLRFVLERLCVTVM
# Outline: as §1
# [16] = biological target: T10, ETV2 (Homo sapiens, UniProt O00321 1-342); settings: protein: recombinant; tags: N-terminal GST; dsDNA, one strand shown
# T10 sequence: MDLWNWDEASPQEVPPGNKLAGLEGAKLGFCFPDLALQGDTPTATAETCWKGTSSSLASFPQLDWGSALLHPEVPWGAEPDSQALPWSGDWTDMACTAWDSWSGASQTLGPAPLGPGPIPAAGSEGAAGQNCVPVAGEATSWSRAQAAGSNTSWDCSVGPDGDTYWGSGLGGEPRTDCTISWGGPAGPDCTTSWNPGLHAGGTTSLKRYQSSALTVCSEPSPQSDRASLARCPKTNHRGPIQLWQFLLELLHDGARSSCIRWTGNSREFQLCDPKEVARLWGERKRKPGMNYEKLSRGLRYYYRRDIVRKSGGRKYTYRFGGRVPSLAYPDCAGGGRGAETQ
# Outline: as §1
# [17] = biological target: T11, ELF3 (Homo sapiens, UniProt P78545 1-371); settings: protein: recombinant; tags: N-terminal GST; dsDNA, one strand shown
# T11 sequence: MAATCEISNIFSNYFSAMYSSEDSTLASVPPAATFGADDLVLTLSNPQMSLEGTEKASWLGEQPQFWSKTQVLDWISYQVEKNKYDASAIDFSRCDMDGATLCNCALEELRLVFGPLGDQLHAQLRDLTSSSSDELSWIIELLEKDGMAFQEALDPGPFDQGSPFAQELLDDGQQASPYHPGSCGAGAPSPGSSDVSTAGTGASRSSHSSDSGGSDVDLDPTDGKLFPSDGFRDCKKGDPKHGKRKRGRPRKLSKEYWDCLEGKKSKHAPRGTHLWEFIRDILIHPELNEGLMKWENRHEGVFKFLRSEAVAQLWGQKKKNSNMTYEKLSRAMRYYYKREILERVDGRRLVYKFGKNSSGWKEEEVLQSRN
# Outline: as §1
# [18] = biological target: CRX (Homo sapiens, UniProt O43186 1-299); settings: protein: recombinant; tags: N-terminal GST; dsDNA, one strand shown
# Chain of CRX (O43186 whole entry): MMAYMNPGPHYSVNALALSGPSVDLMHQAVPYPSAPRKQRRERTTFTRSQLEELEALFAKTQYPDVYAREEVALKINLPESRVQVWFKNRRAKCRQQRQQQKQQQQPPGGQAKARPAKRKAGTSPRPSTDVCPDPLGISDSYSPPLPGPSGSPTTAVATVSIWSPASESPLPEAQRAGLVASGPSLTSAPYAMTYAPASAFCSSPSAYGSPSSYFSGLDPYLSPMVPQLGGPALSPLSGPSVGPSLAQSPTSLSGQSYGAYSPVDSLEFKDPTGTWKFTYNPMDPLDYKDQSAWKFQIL
# Outline: as §1
# [19] = biological target: ETV1 (Homo sapiens, UniProt P50549 1-477); settings: protein: recombinant; tags: N-terminal GST; dsDNA, one strand shown
# Chain of ETV1 (P50549 whole entry): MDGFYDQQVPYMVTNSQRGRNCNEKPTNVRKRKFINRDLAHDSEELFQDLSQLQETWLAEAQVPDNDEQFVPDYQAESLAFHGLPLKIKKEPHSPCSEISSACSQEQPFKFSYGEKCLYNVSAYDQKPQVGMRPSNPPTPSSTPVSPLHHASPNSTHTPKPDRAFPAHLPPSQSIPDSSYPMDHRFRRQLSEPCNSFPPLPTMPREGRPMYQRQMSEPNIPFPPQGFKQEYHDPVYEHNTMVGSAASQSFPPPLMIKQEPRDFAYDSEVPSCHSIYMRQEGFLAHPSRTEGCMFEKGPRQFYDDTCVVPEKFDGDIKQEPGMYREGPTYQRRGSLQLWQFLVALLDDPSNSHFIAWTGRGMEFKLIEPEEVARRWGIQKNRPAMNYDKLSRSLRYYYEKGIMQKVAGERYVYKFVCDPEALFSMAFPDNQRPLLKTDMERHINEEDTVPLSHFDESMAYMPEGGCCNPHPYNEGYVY
# Outline: as §1
sequence,measurement,setting,value
CTCATG,binding signal,[1],"1.29 fold enrichment (6-mer frequency, TF over GST control)"
same,binding signal,[2],"1.29 fold enrichment (6-mer frequency, TF over GST control)"
same,binding signal,[3],"1.26 fold enrichment (6-mer frequency, TF over GST control)"
same,binding signal,[4],"1.21 fold enrichment (6-mer frequency, TF over GST control)"
same,binding signal,[5],"1.32 fold enrichment (6-mer frequency, TF over GST control)"
same,binding signal,[6],"1.23 fold enrichment (6-mer frequency, TF over GST control)"
same,binding signal,[7],"1.27 fold enrichment (6-mer frequency, TF over GST control)"
same,binding signal,[8],"1.11 fold enrichment (6-mer frequency, TF over GST control)"
same,binding signal,[9],"1.26 fold enrichment (6-mer frequency, TF over GST control)"
same,binding signal,[10],"1.27 fold enrichment (6-mer frequency, TF over GST control)"
same,binding signal,[11],"1.28 fold enrichment (6-mer frequency, TF over GST control)"
same,binding signal,[12],"1.04 fold enrichment (6-mer frequency, TF over GST control)"
same,binding signal,[13],"1.35 fold enrichment (6-mer frequency, TF over GST control)"
same,binding signal,[14],"1.19 fold enrichment (6-mer frequency, TF over GST control)"
same,binding signal,[15],"1.28 fold enrichment (6-mer frequency, TF over GST control)"
same,binding signal,[16],"1.24 fold enrichment (6-mer frequency, TF over GST control)"
same,binding signal,[17],"1.2 fold enrichment (6-mer frequency, TF over GST control)"
same,binding signal,[18],"1.05 fold enrichment (6-mer frequency, TF over GST control)"
same,binding signal,[19],"1.29 fold enrichment (6-mer frequency, TF over GST control)"
